NS1 inh: influenza NS1 inhibition | Potency, µM (titrated, usually from 46.1 µM) | AID 2326 | actives 0.4% (n = 270,000); calls by dose curve; also: actives are rising curves; nearly all actives have a fitted effect of over 50% in size
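Growth recovery, yeast-based: influenza A NS1 expressed in S. cerevisiae causes slow growth, and suppressors are detected by OD600. The parent strain without NS1 is used as positive control.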
Pf growth 48h: inhibits P. falciparum growth in the first generation, 48 h | P. falciparum luciferase growth in erythrocytes, 48 h | Potency, µM (series often up to 28.7 µM), most hits filed as inhibitors | actives 5.9% (n = 310,000) | AID 504832
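Parasite viability was followed by luminescence of a genomically integrated firefly luciferase. Cultures held 0.1% parasitemia at 2% hematocrit (final), incubated under 5% CO2 at 37 C.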
Shiga inhibitor: blocks Shiga toxin action in Vero cells. Vero cells, Shiga toxin protein synthesis inhibition reporter. AID 2315. actives 9.2% (n = 290,000). inhibition, % at 38.7 µM; in the data active = inhibition mostly above about 28%, no sharp cut-off; inactive = mostly below about 43%
SARS PLpro yeast: blocks SARS-CoV papain-like protease in a yeast assay; S. cerevisiae expressing SARS-CoV PLpro, growth rescue; Potency, µM (top dose mostly 32.9 µM), usual class: activators; actives 0.19% (n = 330,000); calls by dose curve; also: nearly all actives have a fitted effect of over 55% in size
Cycloheximide cs: counter-screen for Shiga toxin inhibitors: cycloheximide protein synthesis inhibition; cell reporter, cycloheximide protein synthesis inhibition counterscreen; max response, %; actives 12% (n = 300,000); AID 2314; in the data active = max response mostly above about 13%, no sharp cut-off; inactive = mostly below about 14%; also: read at 38.3 µM for the half of the compounds with a filed dose
Pf growth 96h: P. falciparum growth inhibition at 96 hours. actives 6.9% (n = 320,000). AID 504834. P. falciparum luciferase reporter growth, 96 h. Potency, µM (highest dose often 28.7 µM), actives largely listed as inhibitors
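96 h incubation, 37 C, 5% CO2, of luciferase-reporter P. falciparum-infected RBCs (2% hematocrit, 0.05% parasitemia final) with test compounds; endpoint luminescence.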
Hits are given with their value; . = inactive; ? = inconclusive; / = no result given; + = active, no number; ! = not active in a repeat. In the library only some 21% were active in any assay of this set; here they are far more common. Unless noted, calls follow the shape of the dose curve; as a rule, active = well fitted inhibition curve with a large enough effect; inconclusive = small, poorly fitted or top-dose-only effect, or another doubt; inactive = no such curve, though single readings can be large or run the other way.

SMILES | NS1 inh | Pf growth 48h | Shiga inhibitor | SARS PLpro yeast | Cycloheximide cs | Pf growth 96h
CCc1noc(C)c1C(=O)Nc1nc(-c2ccc(OC)cc2OC)cs1 | / | 2.3µM | / | . | / | 2.3µM
CCOc1ccc(N=C/C=C/c2ccccc2)c(O)c1 | . | . | 64 | . | 22 | .
CCS(=O)(=O)N1Cc2ccccc2CC1C(=O)Nc1nc2ccccc2s1 (stereo not given) | . | . | + | . | 43 | .
Cc1nnc(C)n1/N=C/c1ccc2c(c1)OCCO2 | . | . | . | . | . | .
Cc1[nH]n(-c2ccccc2)c(=O)c1N=Nc1c(O)cc(S(=O)(=O)N(C)C)c2ccccc12 | / | 3.3µM | / | . | / | 4.1µM
COc1ccc(S(=O)(=O)Nc2cccc(-c3ccc(N4CCCCCC4)nn3)c2)cc1OC | . | ? | 40 | . | 35 | .
COc1ccc(C2CC(=O)c3c(C)nc(N4CCN(Cc5ccccc5)CC4)nc3C2)cc1OC (stereo not given) | . | 8.3µM | . | . | . | 10µM
O=c1[nH]c2ccc(S(=O)(=O)N3CCN(S(=O)(=O)c4ccc5c(c4)OCCO5)CC3)cc2[nH]c1=O | / | / | . | / | . | /
CCCCCCOc1ccc(/C(N)=N/O)cc1 | . | . | 61 | . | 44 | .
COc1ccc(CNC(=O)CN(c2ccc(C(C)C)cc2)S(=O)(=O)c2c(C)noc2C)cc1 | . | . | . | . | . | ?
CCCC(=O)Nc1nc2ccc(OC)cc2s1 | . | . | 104 | . | 75 | .
CCCn1nc(NC(=O)c2ccco2)c2cc3ccccc3nc21 | . | . | . | . | . | ?
O=C(Nc1ccc(Br)cc1)c1csc(-c2ccncc2)n1 | . | . | . | . | . | ?
COc1ccc(C2CC(c3ccc(Br)cc3)=NN2C(=O)CSC2=NN3CCCC(=O)N=C3S2)cc1 (stereo not given) | . | ? | . | . | . | .
Cc1ccc(NC(=O)c2cccs2)cc1NC(=O)c1ccc(F)cc1 | . | . | / | . | . | 10µM
Cc1ccc(-c2nnn(CC(=O)N(c3ccccc3)C(C(=O)NC3CCCC3)c3ccncc3)n2)o1 (stereo not given) | . | . | . | . | . | .
O=C(Nc1ccccc1C(=O)Nc1ccncc1)c1ccccc1 | . | ? | . | . | . | ?
C[C@H](NC(=O)C1CCN(S(=O)(=O)c2ccccc2)CC1)C(=O)NCc1ccc(F)cc1 | . | . | . | . | . | ?
NC(=O)c1ccc(NCCc2ccccc2)c([N+](=O)[O-])c1 | . | . | . | . | 16 | ?
CCCCCOc1ccc(C(=O)CCN2CCOCC2)cc1 | . | ? | / | . | . | 2.33µM
Cn1cccc1C(=O)C(=O)Nc1cccc(Cl)c1Cl | . | . | . | . | . | .
CCC1CCCCN1C(=O)Cn1c(=O)n(CCC(=O)NCc2ccco2)c(=O)c2sccc21 (stereo not given) | . | . | . | . | . | 5.2µM
COc1ccc(C2=Nn3c(nnc3-c3cccc(OC)c3OC)SC2)c(OC)c1 | / | / | . | / | . | /
CCCn1c(SCC(=O)Nc2ccccc2Oc2ccccc2)n[nH]c1=O | . | / | . | . | . | .
COC(=O)c1cn(CCOc2ccc(C)cc2)c2ccccc12 | . | / | . | . | . | ?
SMILES | NS1 inh | Pf growth 48h | Shiga inhibitor | SARS PLpro yeast | Cycloheximide cs | Pf growth 96h
CC1(c2ccccc2)NC(=O)N(CC(=O)N2CCN(S(=O)(=O)c3cccs3)CC2)C1=O (stereo not given) | / | . | / | . | / | .
O=C(c1cc2c(s1)CCCC2)N1CCN(S(=O)(=O)c2ccccc2C(F)(F)F)CC1 | . | ? | . | . | . | 11.7µM
CC(=O)Nc1ccc(-c2csc(NC(=O)Cc3ccccc3F)n2)cc1 | . | . | . | . | . | .
Cc1cccc(Cn2nc(C)cc2NC(=O)CCCn2ccc([N+](=O)[O-])n2)c1 | / | . | . | . | . | .
COc1cccc(-c2nn(C)c3sc(C(=O)NCc4ccco4)cc23)c1 | . | 7.4µM | . | . | . | .
CCC(Oc1ccccc1)C(=O)NCc1ccc(S(N)(=O)=O)cc1 (stereo not given) | . | . | . | . | . | .
O=[N+]([O-])c1ccc(/C=N/NC2=NS(=O)(=O)c3ccccc32)cc1 | / | . | . | . | . | .
CC1=C(C(=O)OC(C)C)C(c2ccc3c(c2)OCO3)NC(=O)N1 (stereo not given) | . | . | . | . | . | ?
Cc1c(C(=O)N/N=C/c2cccs2)nnn1-c1nonc1N | . | . | 52 | . | . | .
CCCCC(C(=O)NC1CCCC1)N(C(=O)c1snc(C(N)=O)c1N)c1ccc(F)cc1 (stereo not given) | . | ? | . | . | . | 5.9µM
COc1ccc(NC(=O)CC2CCCC2)cc1OC | . | . | . | . | . | .
COc1cccc(-c2nc(-c3cccs3)no2)c1 | . | . | 57.0 | . | 43.1 | .
CCC(=O)N1N=C(c2ccc(NS(=O)(=O)c3ccccc3)cc2)CC1c1ccco1 (stereo not given) | / | / | / | . | / | /
Cc1ccc(N=CC=C2OC(C)(C)C(C)(C)O2)c(C)c1 | . | ? | . | . | . | .
COc1ccc(C)cc1NC(=O)C(c1ccccc1)N1CCNC(=O)C1 (stereo not given) | / | . | . | . | . | .
Cc1cc(C)n(-c2nc(SCC(=O)NCC3CCCO3)c3c4c(sc3n2)CCCC4)n1 (stereo not given) | . | 11.7µM | . | . | . | 4.15µM
CC1(C)Oc2cc3oc(=O)ccc3cc2C[C@@H]1O | / | / | / | . | / | /
CN(C)N(C(=O)c1cc(-c2cccs2)nn1-c1ccccc1)C1CCS(=O)(=O)C1 (stereo not given) | / | ? | / | . | / | 5.2µM
CC1CCN(C(C(=O)NC2CCCCC2)c2cc3c(cc2[N+](=O)[O-])OCO3)CC1 (stereo not given) | . | 9.3µM | . | . | . | .
C=CCSc1nc2ccccc2n1S(=O)(=O)c1ccc(C)cc1 | . | . | . | . | 21 | .
O=C(COc1ccc(Br)cc1)Nc1ccccc1C(=O)NC1CC1 | / | ? | / | . | / | .
CCOC(=O)C1=C(COC(=O)CCOc2ccccc2C)NC(=O)NC1C (stereo not given) | / | . | / | . | / | .
OCCNC(=S)NCCc1ccccc1 | . | . | . | . | . | .
Cc1ccc(Nc2nnc(-c3ccccc3N)o2)cc1C | . | . | 41.2 | . | 26.4 | .
O=C(COc1coc(CN2CCc3ccccc3C2)cc1=O)N1CCOCC1 | / | . | / | . | / | .

Assay outcomes: PubChem, National Center for Advancing Translational Sciences (NCATS)
